Shown are actives, neighbours in structure and some others; about 7.9% of the full set was active somewhere.
KB-3-1 tox: kills parental KB-3-1 adenocarcinoma cells. KB-3-1 viability, CellTiter-Glo ATP luminescence, 72 h. Potency, µM (highest dose often 46.1 µM), hits mostly cytotoxic. 1.4% of 400,000 active. AID 1347075; also: % is scaled to controls: 0 for no effect and ±100 for the full control effect; nearly all actives have a fitted effect of over 60% in size
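Parental KB-3-1 viability, qHTS format: 72 h compound exposure, 37 °C; CellTiter-Glo; media-only wells and DMSO plates as controls; concentration-effect fits on corrected data.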
MCF10A rereplic: induces DNA re-replication in MCF 10a normal breast cells; MCF 10A DNA re-replication, Hoechst nuclear intensity, 48 h; Potency, µM (titrated, usually from 46.1 µM), for the others: at the highest dose activity, positive = re-replication, hits mostly activators; 2.9% of 350,000 active; also: % of control where 0% means no effect; nearly all actives have a fitted effect of over 50% in size
KB-V1 MDR tox: kills drug-selected multidrug resistant KB-V1 cells | 3.4% of 400,000 active | Potency, µM (doses to about 46.1 µM), most hits filed as cytotoxic | KB-V1 MDR cells viability, CellTiter-Glo, 72 h; also: % is scaled to controls: 0 for no effect and ±100 for the full control effect; nearly all actives have a fitted effect of over 60% in size
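qHTS viability screen in drug-selected KB-V1 MDR cells: 72 h compound treatment at 37 degrees C, ATP luminescence end point.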
SW480 rereplic: induces DNA re-replication in SW480 colon adenocarcinoma cells | Potency, µM (doses to about 46.1 µM), for inactives: top-dose re-replication activation, actives largely listed as activators | AID 624297 | SW480 DNA re-replication, Hoechst DNA content imaging, 48 h | 1.8% of 340,000 active; also: % of control where 0% means no effect; nearly all actives have a fitted effect of over 55% in size
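Readout is total intensity of Hoechst-stained nuclei, excited at 405 nm and collected at 500-530 nm. Compound treatment lasted 48 hr at 37 C in 5% CO2 before staining.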
HT1080 IDH1KD tx: kills HT-1080 cells with IDH1 knockdown. HT-1080 IDH1 knockdown viability, ATP luminescence, 48 h. Potency, µM (titrated, usually from 46.1 µM), for the others: at the highest dose activity, negative = toxicity, actives largely listed as cytotoxic. 2% of 360,000 active. AID 686971;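 also: 0% = DMSO wells and -100% = cell-free medium wells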
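Knockdown cells (IDH1KD HT-1080) received compounds 2 h after plating at 750 cells/well and were kept 48 h at 37 °C in 5% FBS RPMI. A CellTiter-Glo luminescence read gave % activity for curve fitting.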
HT1080-NT tox: kills 2HG-producing HT-1080-NT fibrosarcoma cells | 1.6% of 360,000 active | HT-1080-NT fibrosarcoma viability, CellTiter-Glo ATP luminescence, 48 h | Potency, µM (highest dose often 46.1 µM), for the others: at the top dose activity, negative = less viability, most hits filed as cytotoxic;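 also: NT is the 2HG producing partner of a matched IDH1 knockdown line; 0% = DMSO-treated cells and -100% = media-only wells without cells; nearly all actives have a fitted effect of over 55% in size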
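750 cells/well, RPMI + 5% FBS; 2 h settle, compound pin-transfer, 48 h at 37 degrees C. CellTiter-Glo 10 min RT, luminescence. Normalized to DMSO and media-only wells.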
Starred values were filed as active, the others as inactive; i = inactive; ? = inconclusive; · = not tested or not shown; [ ] = dose if it differs, or a comment. Calls follow the shape of the dose curve; as a rule, active = well fitted curve in the direction sought with a large enough effect; inconclusive = small, poorly fitted or top-dose-only effect, or another doubt; inactive = no such curve, though single readings can be large; an effect the other way counts as inactive or inconclusive. Potency is read from the fitted curve at half-maximal effect.

SMILES	KB-3-1 tox	MCF10A rereplic	KB-V1 MDR tox	SW480 rereplic	HT1080 IDH1KD tx	HT1080-NT tox
Cc1cc(C)cc(NC(=O)[C@H]2O[C@@H]3OC(C)(C)O[C@@H]3[C@H]3OC(C)(C)O[C@H]32)c1	?	·	i	·	·	·
O=C(O)c1ccc(N/N=C/c2cc3cc4c(cc3nc2Cl)OCCO4)cc1	i	13µM*	i	?	-3%	-1%
O=C(N/N=C/C1=C(N2CCOCC2)C(=C\c2ccccc2)/CC1)Nc1ccccc1	i	?	i	?	7.3µM*	?
O=C(CSc1nc2c([nH]c3ccccc32)c(=O)n1-c1ccccc1F)Nc1cccc(C(F)(F)F)c1	15µM*	·	?	·	·	·
CC1CC(C)C[N+](=C2C=C(N3CCCC3)CC(C)(C)C2)C1 (stereo not given)	5.8µM*	26%	i	?	?	9.2µM*
O=C1N(Cc2ccc(F)cc2Cl)c2ccccc2C12OCCCO2	?	24%	18µM*	5%	-2%	-4%
COc1cccc(CN(C)CC(=O)Nc2cc(S(=O)(=O)N3CCCC3)ccc2Cl)c1OC	?	?	21µM*	9%	-3%	-7%
Cc1ccc(S(=O)(=O)Nc2cc(-c3nn(C)c(=O)c4ccccc34)ccc2N2CCOCC2)cc1	i	?	i	16µM*	10µM*	?
Cc1ccccc1OCC(=O)Nc1ccccc1NC(=O)c1ccco1	i	13%	i	2%	4%	4%
Cc1ccc(NS(=O)(=O)c2cc(C(=O)NCCSc3ccc(C)cc3)ccc2C)cc1	i	26%	16µM*	16%	?	?
O=C(CCc1ccccc1)OCCN1CCOCC1	i	1%	i	-14%	18%	17%
COc1ccc(OC)c(CCNC(=O)C(C)n2nc(C)c3c(C)n(-c4ccc(C)cc4)nc3c2=O)c1 (stereo not given)	?	3%	i	-5%	21µM*	-17%
CCc1nc2ccccc2c(=O)n1NC(=O)c1c(O)c2ccccc2n(CC)c1=O	?	8%	8.2µM*	13%	2%	-10%
Cn1cccc1/C=N/NC(=O)c1cc(-c2cccs2)nc2ccccc12	7.3µM*	5.8µM*	6.5µM*	15µM*	?	?
CN(Cc1ccco1)c1ncnc2ccc(-c3ccoc3)cc12	i	-2%	i	-4%	·	·
C=CCn1c(=O)c2ccccc2n2c(SCc3nnc(-c4ccccc4Br)o3)nnc12	i	23µM*	i	15%	-2%[9.24 µM]	-5%
COc1cc2c(C)nc(C)c(C#N)c2cc1OC	i	13%[9.22 µM]	?	-3%	11%	15%
O=C(CCN1C(=O)c2ccccc2S1(=O)=O)Nc1ccc(F)c([N+](=O)[O-])c1	i	10%	i	-5%	-3%	-3%
Cc1ccc2[nH]c3c(NCc4ccco4)ncnc3c2c1	13µM*	?	18µM*	8%	-21%	-8%
CCOc1ccccc1N(C)S(=O)(=O)c1ccc2c(c1)CC(C)N2C(=O)C1CC1 (stereo not given)	i	?	?	?	15µM*	?
Cc1sc2nc(CN3CCOCC3)nc(NS(=O)(=O)c3ccccc3)c2c1C	i	0%	i	0%	14%	15%
C(=C\c1ccccc1)/CSc1nnc(-c2ccccc2)n1Cc1ccco1	i	5.2µM*	18µM*	23µM*	7.1µM*	7.1µM*
O=C(C1CCN(S(=O)(=O)N2CCOCC2)CC1)N1CCN(Cc2ccccc2)CC1	i	-6%	i	-6%	9%	9%
CCOC(=O)c1sc(N=NC2=C(O)CCCC2=O)c(C(=O)OCC)c1C	i	-3%	i	-1%	?	-16%
Cc1ccc(-c2cc(C(=O)N/N=C/c3ccccc3O)n[nH]2)o1	?	18µM*	?	3.3µM*	?	?
SMILES	KB-3-1 tox	MCF10A rereplic	KB-V1 MDR tox	SW480 rereplic	HT1080 IDH1KD tx	HT1080-NT tox
O=C(O)C(Cc1c[nH]c2ccccc12)NS(=O)(=O)c1cccc2nsnc12 (stereo not given)	i	2%	i	-6%	7%	4%
CCCCNC(=O)C1(NC(=O)Nc2ccccc2)CCCCC1	i	-8%	i	i[1.84 µM]	11%	10%
O=C(CN1C2=NCCCN2c2ccccc21)c1ccc(Br)s1	?	-1%	10µM*	-2%	-28%	?
CS(=O)(=O)c1ccc(C(=O)OCC(=O)Nc2cc(C(F)(F)F)ccc2Cl)cc1[N+](=O)[O-]	?	·	i	·	·	·
Cn1c(C(=O)N2CCc3ccccc3C2)cc2oc3ccccc3c21	i	?	i	9%	-14%	-3%
O=C(c1ccc2nc[nH]c2c1)N1CCc2ccccc2C1	i	3%	i	-1%	17%	5%
O=C(O)/C=C/C(=O)c1c(-c2ccccc2)[nH]c2ccccc12	i	21µM*	i	?	-1%	-3%
CC(C)NC(=O)C1CCN(Cc2cnn(-c3ccccc3)c2-n2cccc2)CC1	i	6%	i	0%	15%	12%
OC(c1cc(-c2cccc(Cl)c2)nc2ccccc12)C1CCCCN1 (stereo not given)	i	?	?	?	2.9µM*	4.1µM*
CNc1nc2c(c(=O)n(C)c(=O)n2C)n1CCCc1ccccc1	?	12%	8.2µM*	-3%	-25%	-6%
CCOc1cc(CNc2ccc(S(N)(=O)=O)cc2)cc(Cl)c1OC	i	4%	i	?	-14%	-1%
O=C(Nc1ccc2oc(=O)ccc2c1)c1ccc(-c2ccccc2[N+](=O)[O-])o1	i	12µM*	i	?	?	18µM*
CCC(Sc1nc2ccccc2s1)C(=O)Nc1nnc(C)s1 (stereo not given)	i	?	16µM*	-1%	-10%	-17%
COc1ccc(CC(=O)N(Cc2ccccc2)c2cccc(C)c2)cc1OC	i	5%	?	-6%	-8%	3%

Screens deposited in PubChem BioAssay by National Center for Advancing Translational Sciences (NCATS).
